# Screening data deposited in PubChem by National Center for Advancing Translational Sciences (NCATS).
# AmpC no deterg = qHTS Inhibitors of AmpC Beta-Lactamase (assay without detergent). Potency, µM (series often up to 57.1 µM), most hits filed as inhibitors. actives 0.52% (n = 330,000). P00811. AmpC nitrocefin hydrolysis, absorbance 480 nm, 0.0001% Triton; also: nearly all actives have a fitted effect of over 20% in size
# Target sequence (P00811 whole entry, looked up): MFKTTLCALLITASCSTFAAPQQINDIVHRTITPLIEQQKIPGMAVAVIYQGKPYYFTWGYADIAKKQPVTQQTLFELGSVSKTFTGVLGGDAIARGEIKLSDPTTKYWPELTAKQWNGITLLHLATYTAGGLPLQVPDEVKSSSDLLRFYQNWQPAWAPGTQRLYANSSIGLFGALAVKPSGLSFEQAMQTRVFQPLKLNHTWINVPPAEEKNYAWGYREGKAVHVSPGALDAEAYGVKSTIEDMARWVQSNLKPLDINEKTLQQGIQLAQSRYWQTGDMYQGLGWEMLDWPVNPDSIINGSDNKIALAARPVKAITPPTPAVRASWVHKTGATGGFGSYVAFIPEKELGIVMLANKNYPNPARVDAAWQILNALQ
#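 20 mM phosphate pH 7.0 + 0.01% (detergent screen) or 0.0001% Triton X-100; 5.3 nM AmpC reagent; cpd preinc 15 min RT; nitrocefin (800 uM stock) to start; A480 q20 s × 4 min; Activity was normalised to no-enzyme and no-compound control wells.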
# AmpC detergent = qHTS Inhibitors of AmpC Beta-Lactamase (assay with detergent); P00811; AmpC hydrolysis of nitrocefin, absorbance 480 nm, 0.01% Triton; Potency, µM (highest dose often 114 µM), hits mostly inhibitors; actives 0.041% (n = 370,000); AID 485294, 2010; also: nearly all actives have a fitted effect of over 25% in size
#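 20 mM phosphate pH 7.0 + 0.01% (detergent screen) or 0.0001% Triton X-100; 5.3 nM AmpC reagent; cpd preinc 15 min RT; nitrocefin (800 uM stock) to start; A480 q20 s × 4 min; Activity was normalised to no-enzyme and no-compound control wells.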
# Sm TGR block = qHTS Assay for the Inhibitors of Schistosoma Mansoni Peroxiredoxins | Schistosoma mansoni thioredoxin glutathione reductase (TGR), Q962Y6 | purified TGR, DTNB reduction, TNB absorbance 405 nm | Potency, µM (series often up to 114 µM), most hits filed as inhibitors | actives 3% (n = 360,000) | AID 485364, 2010; also: nearly all actives have a fitted effect of over 60% in size
#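 TGR 20 nM + NADPH 100 uM (dispensed conc.), cpd preinc 15 min RT; start with NADPH (500 uM addition) then DTNB (15 mM addition). Kinetic TNB absorbance, 405 nm filter. Four-parameter Hill fit across titration.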
# Numbers stand for hits; n = inactive; u = inconclusive; x = no result shown. The list is not random: actives were taken first. Their share in the collection is about 3.3%. Calls follow the shape of the dose curve; as a rule, active = well fitted curve in the direction sought with a large enough effect; inconclusive = small, poorly fitted or top-dose-only effect, or another doubt; inactive = no such curve, though single readings can be large; an effect the other way counts as inactive or inconclusive.
SMILES,AmpC no deterg,AmpC detergent,Sm TGR block
CCn1c2ccccc2c2cc(CN3CCN(Cc4cc(OC)c(O)c(OC)c4)CC3)ccc21,x,n,35µM
O=[N+]([O-])c1ccc(S(=O)(=O)CC(CN2CCOCC2)N2CCOCC2)cc1 (configuration not stated),n,n,u
Cc1csc(CN(C)C(=O)CC2C(=O)NCCN2Cc2ccc(F)cc2Cl)n1 (configuration not stated),n,n,13µM
COc1cc(OC)c(OC)cc1CNc1cc(C)ccc1OC,n,u,40µM
O=C(C1=C(O)C(=O)N(CCN2CCOCC2)C1c1ccc(Br)cc1)c1cc2ccccc2o1 (configuration not stated),n,n,32µM
O=C(Cc1ccccc1[N+](=O)[O-])OCC(=O)c1c[nH]c2ccccc12,10µM,n,n
CCN(C(=O)Cn1c(SCc2ccccc2F)nc2cccnc21)c1ccccc1,x,n,n
C/C(=N\Nc1ccc(S(=O)(=O)N2CCOCC2)cc1[N+](=O)[O-])C(C)C,n,n,39.8µM
Cc1ccc(CSc2oc(-c3ccco3)nc2S(=O)(=O)c2ccc(C)cc2)cc1,x,n,n
Cc1ccc(-c2nc(CS(=O)(=O)CC(=O)N3CCc4ccccc4C3)c(C)o2)cc1,39.8µM,u,25.1µM
N=C1/C(=C/c2ccc(-c3cccc(C(=O)O)c3)o2)C(=O)N=C2SC(CC(=O)N3CCOCC3)=NN12,n,n,n
Oc1ccc(O)c(Cc2nc3ccccc3s2)c1,n,n,50.1µM
CN(C(=O)CSc1nc2ccc(NC(=O)COc3ccc(F)cc3)cc2s1)c1ccccc1,x,n,n
Cc1ccc(C(=O)CC2SC(N)=NC2=O)cc1 (configuration not stated),n,n,n
O=C(COc1ccccc1[N+](=O)[O-])N/N=C/C=C/c1ccco1,n,n,35µM
O=C(Nc1cccs1)Nc1cc(C(F)(F)F)ccc1Cl,x,n,n
CCOC(=O)CSc1nnc(CSc2nc(C)cc(C)n2)n1Cc1ccco1,n,n,45µM
Nc1c(C(=O)NCc2ccco2)c2nc3ccccc3nc2n1CCc1ccc(F)cc1,n,n,u
CCOC(=O)c1cnc2ccc(C(=O)OC)cc2c1Nc1ccccc1CC,x,n,n
Nc1ccc(NC(=O)c2ccc(C(=O)Nc3ccc(N)cc3)cc2)cc1,n,n,n
O=C(/C=C/c1cccnc1)c1cccc(O)c1,n,n,28µM
CCOc1ccc(NC(=O)CSc2cn(CC(=O)N3CCOCC3)c3ccccc23)cc1,x,n,n
Cc1ccc(-n2c(SCC(=O)NCc3ccc(F)cc3)nc3c([nH]c4ccccc43)c2=O)cc1,x,n,n
COc1ccc(CCCc2nnc(SCC(=O)Nc3ccc(Cl)cc3)o2)cc1,x,n,n
O=c1cc(N2CCN(c3ccccc3)CC2)[nH]c(=O)n1Cc1ccc(F)cc1,n,u,n
SMILES,AmpC no deterg,AmpC detergent,Sm TGR block
COc1ccc(S(=O)(=O)CC(=O)c2cc3cccc(C)c3oc2=O)cc1,n,n,u
O=C(CSc1nnc2[nH]c(=O)cc(-c3ccccc3)n12)Nc1ccc(OC(F)(F)F)cc1,x,n,n
COC(=O)c1cc(S(=O)(=O)C(C)C)c(S(C)=O)s1 (configuration not stated),n,n,35µM
CCOc1ccc(CCNC(=O)CS(=O)Cc2nc(-c3ccc(OC)c(OC)c3)oc2C)cc1OCC (configuration not stated),n,n,50µM
Cc1ccc(-c2nnc(SCC(=O)c3ccc(Cl)cc3)n2-c2ccccc2)cc1,x,n,n
CC1CCN(c2ccccc2NC(=S)NC(=O)c2cccs2)CC1,10µM,n,n
COc1ccccc1CNC(=O)CCC1N=C2c3ccccc3N=C(SCC(N)=O)N2C1=O (configuration not stated),x,n,n
CC(=O)n1cc([C@H]2C=C(C(=O)NCc3ccccc3)O[C@@H](OCc3ccc(CO)cc3)C2)c2ccccc21,n,n,u
O=C(NC(=S)NCc1ccccc1)c1ccccc1,n,n,x
Cc1c(C(=O)NC(=S)Nc2ccc(NC(=O)c3cccs3)cc2)oc2ccccc12,18µM,u,0.63µM
COc1ccc(C(=O)NC(=S)Nc2ccc(CN3CCOCC3)cc2)cc1Cl,n,n,14µM
COc1ccccc1NS(=O)(=O)c1cc(NC(=O)c2cc(F)c(F)c(F)c2F)ccc1N1CCOCC1,n,x,x
CCOC(=O)C(NS(=O)(=O)c1ccccc1)(C(F)(F)F)P(=O)(OCC(C)C)OCC(C)C (configuration not stated),n,u,18µM
CC(c1ccccc1)C1CC(=O)N(Cc2ccco2)C1=O (configuration not stated),n,n,7.1µM
CC(C)OCCCNC(=O)Cc1ccc(NC(=O)N2CCCCc3ccccc32)cc1,x,n,n
CCc1cccc(NC(=O)Nc2csc3c2CCCC3)c1,x,n,n
CCCOc1ccc(C2c3c(-c4ccccc4O)n[nH]c3C(=O)N2CCc2ccccc2)cc1OCC (configuration not stated),x,n,n
C/C(=C\C(=O)OCC(=O)NCc1ccccc1)C(=O)OCC(=O)NCc1ccccc1,n,u,n
O=C(N/N=C/c1ccccc1)c1ccc(CN2C(=O)c3cccc4cccc2c34)cc1,u,n,n
O=C(COC(=O)c1ccc(S(=O)(=O)NCc2ccco2)cc1)c1ccccc1,n,n,n
Cc1cc(=O)n(Cc2cccc(Cl)c2)c2c1c(C)nn2C,x,n,n
O=Cc1c(Cl)nc2ccccn2c1=O,n,n,u
CCOC(=O)N1CCN(C(=O)Cc2ccc(Cl)cc2)CC1,n,u,n
Nc1nc(NC(=O)CCCC(=O)O)nn1-c1ccccc1,n,u,n
COC(=O)CCCC1=CC2=C(c3ccccc3)C(=O)C(C)(OC(=O)C3CCCC3)C(=O)C2=CN1C1CC1 (configuration not stated),n,n,u
SMILES,AmpC no deterg,AmpC detergent,Sm TGR block
Brc1ccc(C2Nc3cccc4cccc(c34)N2)s1,n,n,20µM
CCOCCCNC(=O)/C(C#N)=C/c1ccc(C)o1,n,n,40µM
Cc1nc2nc(SCC(=O)NC(C)c3ccccc3)nn2c(C)c1Cc1c(F)cccc1Cl (configuration not stated),x,u,n
Cc1ccc2cc(CCNC(=O)c3ccco3)c(=O)[nH]c2c1,n,u,n
O=C(C1=C[C@@H]2[C@H]3C(=O)N(c4ccc(Cl)cc4)C(=O)[C@H]3[C@@H](C(=O)c3ccc(Cl)cc3)N2C=C1)c1ccccc1,n,n,14.1µM
COc1cc(CN2CCN(S(=O)(=O)c3ccc(NC(C)=O)cc3)CC2)cc(OC)c1O,n,n,u
COC(=O)C1=C(O)/C(=C\c2ccc(CNS(=O)(=O)c3ccc(Cl)cc3)o2)N=C1C,n,n,28µM
COc1ccccc1N1CCN(CC(O)c2ccccc2)CC1 (configuration not stated),n,n,n
COc1cccc(OCC(=O)NC2CC(=O)N(c3cccc(OC)c3)C2)c1 (configuration not stated),x,n,n
COc1ccc(-n2c(N)c(C(=O)NCc3ccco3)c3nc4ccccc4nc32)cc1OC,n,u,40µM
Cc1ccc(NC(=O)/C=C\C(=O)N(c2ccc(C(C)C)cc2)C(C(=O)NCc2ccco2)c2ccc(F)cc2)cc1 (configuration not stated),x,n,n
COc1ccc(-n2c(N)c(C(=O)NCc3ccco3)sc2=S)cc1,n,n,n
